Data reported in PubChem BioAssay (EPA / NIEHS).
Active and inactive are the calls of the source. The calls were made as follows: active = hit-call score of the fitted dose curve at least 0.9, where 1 is the maximum; inactive = score below 0.9.

The compounds below were run on Intercellular Adhesion Molecule 1 (ICAM1), ICAM1 (gene 3383) (assay: BSK_3C_ICAM1: BioMAP Diversity Plus: 3C Assay for Intercellular Adhesion Molecule 1 (ICAM1) Biomarker Activity (AID 2283003)). Settings: primary human endothelial cells (HUVEC); actives raise or lower the signal.
Description: BSK_3C is a cell-based, multiplexed-readout assay that uses umbilical vein endothelium, a human vascular primary cell, with measurements taken at 24 hours after chemical dosing in a 96-well plate.BSK_3C_ICAM1 is an assay component measured in the BSK_3C assay. It measures ICAM-1 antibody related to regulation of gene expression using ELISA technology.Data from the assay component BSK_3C_ICAM1 was analyzed into 1 assay endpoint. This assay endpoint, BSK_3C_ICAM1, was analyzed with bidirectional fitting relative to DMSO as the negative control and baseline of activity. Using a type of binding reporter, gain or loss-of-signal activity can be used to understand changes in the signaling as they relate to the gene ICAM1. Furthermore, this assay endpoint can be referred to as a primary readout, because this assay has produced multiple assay endpoints where this one serves a signaling function. To generalize the intended target to other relatable targets, this assay endpoint is annotated to the cell adhesion molecules intended target family, where the subfamily is Immunoglobulin CAM.
The levels of cell surface (or secreted, indicated by the prefix "s") biomarker endpoints were measured by ELISA. Overt cytotoxicity to cells in confluent adherent cultures (all systems other than the BT system) was assessed by measuring total protein levels using sulforhodamine B (SRB) staining in parallel cultures at the time of biomarker measurements, indicated as SRB endpoints. For proliferation assays for adherent cell types, individual cell types are cultured at sub-confluence and relative cell numbers quantified by SRB staining at time points optimized for each system (48 h: 3C and CASM3C systems; 72 h: BT and HDF3CGF systems; 96 h: SAg system). SRB was performed by staining cells with 0.1% SRB after fixation with 10% TCA and reading wells at 560 nm.Viability and proliferation of PBMC (T cells) was quantified by Alamar Blue reduction for the SAg and BT systems. For PBMC viability (referred to as PBMC Cytotoxicity within the assay endpoint names), cells were plated (75,000/well in a 96-well plate) and then chemical samples added for 1 h before addition of activators, SEB and TSST-1 (20 ng/mL final concentration each). Cells were incubated for 90 h. Then, Alamar Blue (20 uL/well) (Invitrogen, Cat DAL1100) was added for 6 h, and the plates were read with a fluorescence microplate reader at 546/580 nm (excitation/emission). For PBMC proliferation, cells were plated and activated as above but incubated for only 16 h prior to addition of Alamar Blue. Plates were read after 6 h.

Row | Compound | outcome | AC50
1 | C[N+]1(C)CCCCC1 | inactive | –
2 | CCOC(=O)COc1cc(-c2nn(C)c(OC(F)F)c2Cl)c(F)cc1Cl | inactive | –
3 | CCc1cnc(C2=NC(C)(C(C)C)C(=O)N2)c(C(=O)O)c1 (stereo not given) | inactive | –
4 | CCCCOC(=O)c1ccccc1C(=O)O | inactive | –
5 | CCCCSP(=O)(SCCCC)SCCCC | inactive | –
6 | CCCOc1nn(C(=O)NS(=O)(=O)c2ccccc2C(=O)OC)c(=O)n1C | inactive | –
7 | CCCCOC(=O)[C@@H](C)Oc1ccc(Oc2ccc(C#N)cc2F)cc1 | inactive | –
8 | CC(C)[C@H](C(=O)O[C@H](C#N)c1cccc(Oc2ccccc2)c1)c1ccc(Cl)cc1 | inactive | –
9 | CC1(C(=O)Nc2ccc(O)c(Cl)c2Cl)CCCCC1 | inactive | –
10 | CCc1cccc(CC)c1N(COC)C(=O)CCl | inactive | –
11 | CNC(=O)ON=C(SC)C(=O)N(C)C | inactive | –
12 | CC1=NNC(=O)N(/N=C/c2cccnc2)C1 | inactive | –
13 | CC(=NC#N)N(C)Cc1ccc(Cl)nc1 | inactive | –
14 | COP(=O)(OC)SCn1c(=O)oc2cc(Cl)cnc21 | inactive | –
15 | CCCSP(=O)(OCC)Oc1ccc(Br)cc1Cl (stereo not given) | inactive | –
16 | CCOP(=S)(OCC)SCCSCC | inactive | –
17 | Cc1cc(C2CC2)nc(Nc2ccccc2)n1 | inactive | –
18 | CCOP(=S)(OCC)Oc1ccc([N+](=O)[O-])cc1 | inactive | –
19 | CCCSP(=O)(OCC)SCCC | inactive | –
20 | CC(C1CC1)C(O)(Cn1cncn1)c1ccc(Cl)cc1 (stereo not given) | inactive | –

Row | Compound | outcome | AC50
21 | CCOP(=O)(OCC)Oc1cc(C)nc(C(C)C)n1 | inactive | –
22 | COc1cccc(C(=O)NN(C(=O)c2cc(C)cc(C)c2)C(C)(C)C)c1C | inactive | –
23 | CCOP(=S)(OCC)OC(Cl)C(Cl)(Cl)Cl (stereo not given) | inactive | –
24 | S=C1NCCN1 | inactive | –
25 | Cc1nn(-c2cc(NS(C)(=O)=O)c(Cl)cc2Cl)c(=O)n1C(F)F | inactive | –
26 | CSC1=N[C@@](C)(c2ccccc2)C(=O)N1Nc1ccccc1 | inactive | –
27 | O=c1ccc(=O)[nH][nH]1 | inactive | –
28 | CC(C)=CC1C(C(=O)OCN2C(=O)C3=C(CCCC3)C2=O)C1(C)C (stereo not given) | inactive | –
29 | Nc1c(Cl)cc([N+](=O)[O-])cc1Cl | inactive | –
30 | CCOP(=S)(OCC)Oc1ccc2c(C)c(Cl)c(=O)oc2c1 | inactive | –
31 | CC(C)N(C(=O)SCC(Cl)=C(Cl)Cl)C(C)C | – | 30.9 µM (active)
32 | CCc1cccc(C)c1N(C(=O)CCl)C(C)COC (stereo not given) | inactive | –
33 | CCOP(=O)(NC(C)C)Oc1ccc(SC)c(C)c1 (stereo not given) | inactive | –
34 | Nc1nc(N)nc(NC2CC2)n1 | inactive | –
35 | COP(=O)(NC(C)=O)SC (stereo not given) | inactive | –
36 | CN(C)NC(=O)CCC(=O)O | inactive | –
37 | CN(C)C(=O)Nc1cccc(C(F)(F)F)c1 | inactive | –
38 | C=C(C)[C@H]1Cc2c(ccc3c2O[C@@H]2COc4cc(OC)c(OC)cc4[C@@H]2C3=O)O1 | inactive | –
39 | Cc1ccn2nc(S(=O)(=O)Nc3c(F)cccc3F)nc2n1 | inactive | –
40 | CC(Oc1cccc(Cl)c1)C(=O)O (stereo not given) | inactive | –
